Experimental data published in the supplement of paper PMC6992640.
± gives the standard deviation of the averaged measurements.

Key:
Assay in all cases: cell viability (% of vehicle); higher = less cytotoxic
HCI01 [1] = cells of a triple-negative basal-like breast cancer xenograft; conditions: 10 µM; 72 h
HCI03 = cells of an ER-positive luminal breast cancer xenograft; conditions: 10 µM; 72 h
HCI09 = cells of a triple-negative luminal androgen receptor type breast cancer xenograft; conditions: 10 µM; 72 h
HCI11 = cells of an ER-positive luminal breast cancer xenograft; conditions: 10 µM; 72 h
HCI13 = cells of an ER-positive luminal breast cancer xenograft; conditions: 10 µM; 72 h
HCI16 = cells of a triple-negative basal-like breast cancer xenograft; conditions: 10 µM; 72 h
UCD52 [2] = cells of a triple-negative basal-like breast cancer xenograft; conditions: 10 µM; 72 h
WHIM2 [3] = cells of a triple-negative basal-like breast cancer xenograft; conditions: 10 µM; 72 h
WHIM30 [4] = cells of a triple-negative basal-like breast cancer xenograft; conditions: 10 µM; 72 h
HCI01 [5] = conditions: 1 µM; 72 h
UCD52 [6] = conditions: 1 µM; 72 h
WHIM2 [7] = conditions: 1 µM; 72 h
WHIM30 [8] = conditions: 1 µM; 72 h

Row | Compound | cell viability (HCI01 [1]) | cell viability (HCI03) | cell viability (HCI09) | cell viability (HCI11) | cell viability (HCI13) | cell viability (HCI16) | cell viability (UCD52 [2]) | cell viability (WHIM2 [3]) | cell viability (WHIM30 [4]) | cell viability (HCI01 [5]) | cell viability (UCD52 [6]) | cell viability (WHIM2 [7]) | cell viability (WHIM30 [8])
1 | CC1CNCCc2ccc(Cl)cc21.Cl (stereo not drawn) [Lorcaserin HCl] | 96.6 ± 5.8 | 110 | 100 ± 5.7 | 81.3 | 94.9 ± 12 | 106 | 90.3 ± 3.9 | 82.89 ± 0.73 | 111.3 ± 0.19 |  |  |  | 
2 | CNC1CC(N)C(O)C(OC2OC(CO)C(O)C3OC4(OC(C(N)CO)C(O)C(O)C4O)OC23)C1O (stereo not drawn) [Hygromycin B] | 66.3 ± 21 | 70.2 | 122 ± 75 | 110 | 114.5 ± 1.1 | 94.3 | 87.4 ± 22 | 97.2 ± 1.2 | 88.3 ± 23 |  |  |  | 
3 | CCCCCCCCCCCC[N+](C)(C)CCOc1ccccc1.[Br-] [Domiphen Bromide] | 34.9 ± 13 | 48.7 | 24.1 ± 1.5 | 50.1 | 41.3 ± 10 | 46.4 | 27.6 ± 1.8 | 44 ± 14 | 28.4 ± 4.7 | 88.5 | 80.4 | 81.7 | 57.1
4 | NCCC(O)(P(=O)([O-])O)P(=O)([O-])O.[Na+].[Na+] [Pamidronate Disodium] | 85.1 ± 9.1 | 82.9 | 86.9 ± 2.1 | 80.8 | 95.2 ± 14 | 59.9 | 76.4 ± 15 | 75 ± 21 | 92.4 ± 13 |  |  |  | 
5 | CCC[C@H](C)[C@@]1(CC)C(=O)N=C([O-])NC1=O.[Na+] [Pentobarbital sodium salt] | 86.4 ± 3 | 105 | 81.9 ± 8.1 | 85.2 | 96.3 ± 17 | 87 | 86.6 ± 2.1 | 96.2 ± 21 | 99.4 ± 11 |  |  |  | 
6 | Cn1c(COP(=O)(NCCBr)NCCBr)cnc1[N+](=O)[O-] | 99.5 ± 14 | 100 | 123 ± 33 | 120 | 153.9 ± 0.46 | 44.9 | 81.4 ± 2.1 | 44.6 ± 2.6 | 107 ± 2.5 |  |  |  | 
7 | CC12CC(=CO)C(=O)CC1CCC1C2CCC2(C)C1CCC2(C)O (stereo not drawn) [Oxymetholone] | 114 ± 30 | 97.8 | 85 ± 38 | 86.7 | 54.8 ± 5.8 | 124 | 80.6 ± 3.8 | 90.9 ± 26 | 135 ± 1.9 |  |  |  | 
8 | CC(O)(CS(=O)(=O)c1ccc(F)cc1)C(=O)Nc1ccc(C#N)c(C(F)(F)F)c1 (stereo not drawn) [Bicalutamide] | 108 ± 8.9 | 113 | 90.6 ± 13 | 90.2 | 127 ± 3.6 | 108 | 89.7 ± 11 | 90.2 ± 6.4 | 108 ± 3.1 |  |  |  | 
9 | CC(C)CC(CN)CC(=O)O (stereo not drawn) [Pregabalin] | 97.8 ± 10 | 104 | 90.8 ± 9 | 95.6 | 138 ± 18 | 70.8 | 78.2 ± 7.7 | 81.4 ± 9.4 | 111 ± 21 |  |  |  | 
10 | CCC1=C[C@H]2CN3CCc4c([nH]c5ccccc45)[C@@](C(=O)OC)(C2)[C@@H]13 [Catharanthine] | 88.2 ± 14 | 122 | 99.5 ± 13 | 92.1 | 94 ± 2.4 | 124 | 101 ± 2.3 | 85.5 ± 14 | 97 ± 3.2 |  |  |  | 
11 | CC(=O)O[C@@]12CO[C@@H]1C[C@@H](O)[C@@]1(C)C(=O)[C@@H](O)C3=C(C)[C@@H](O)C[C@@](O)([C@@H](OC(=O)c4ccccc4)[C@H]21)C3(C)C [10-DAB (10-Deacetylbaccatin)] | 138 ± 19 | 107 | 99.3 ± 2.1 | 108 | 97.8 ± 2.6 | 126 | 79.2 ± 2.9 | 84.7 ± 18 | 126 ± 7.2 |  |  |  | 
12 | Cc1cc(C(C#N)c2ccc(Cl)cc2)c(Cl)cc1NC(=O)c1cc(I)cc(I)c1[O-].[Na+] (stereo not drawn) [Closantel Sodium] | 34.4 ± 1.9 | 114 | 17.978 ± 0.0048 | 93.2 | 35.4 ± 2.9 | 96.3 | 68.1 ± 7.7 | 44.6 ± 10 | 52.7 ± 0.69 | 93.1 | 90.9 | 106 | 88.2
13 | O=C(OC1CC2CCC(C1)[N+]21CCCC1)C(O)(c1ccccc1)c1ccccc1.[Cl-] (stereo not drawn) [Trospium chloride] | 158 ± 1.6 | 119 | 112 ± 5.4 | 124 | 157 ± 39 | 165 | 101 ± 10 | 110 ± 14 | 121 ± 3.2 |  |  |  | 
14 | C[C@]12COC(=O)C[C@@H]1CC[C@@H]1[C@@H]2CC[C@@]2(C)[C@H]1CC[C@]2(C)O [Oxandrolone] | 98.9 ± 17 | 108 | 107.8 ± 0.62 | 89.1 | 147 ± 18 | 117 | 95.8 ± 5.3 | 110 ± 23 | 110 ± 13 |  |  |  | 
15 | CN1C2CCC1CC(OC(=O)C(CO)c1ccccc1)C2 (stereo not drawn) [Hyoscyamine] | 135 ± 14 | 132 | 109 ± 16 | 94.3 | 145 ± 5.8 | 118 | 74.2 ± 7.5 | 93.8 ± 4 | 108 ± 3.8 |  |  |  | 
16 | C=CCC1(O)CCC2C3CCC4=CC(=O)CCC4=C3C=CC21C (stereo not drawn) [Altrenogest] | 172 ± 56 | 125 | 65.5 ± 13 | 78.7 | 137 ± 7.6 | 150 | 83.1 ± 6.5 | 107 ± 12 | 141 ± 8.9 |  |  |  | 
17 | Cc1cc(C(C#N)c2ccc(Cl)cc2)c(Cl)cc1NC(=O)c1cc(I)cc(I)c1O (stereo not drawn) [Closantel] | 29.4 ± 6.5 | 104 | 17.7 ± 1.8 | 85.7 | 37 ± 7.8 | 105 | 61.5 ± 2.6 | 37.6 ± 13 | 87.6 ± 4 | 88.8 | 91.3 | 105 | 82.7
18 | CC(C)OC(=O)[C@H](C)N[P@](=O)(CO[C@H](C)Cn1cnc2c(N)ncnc21)Oc1ccccc1 | 97.2 ± 1.3 | 109 | 87.9 ± 11 | 112 | 65.7 ± 8 | 183 | 103.7 ± 0.83 | 117.1 ± 0.62 | 144 ± 8.2 |  |  |  | 
19 | Cc1cccc(C(C)c2cnc[nH]2)c1C.Cl (stereo not drawn) [Dexmedetomidine HCl] | 110 ± 1.2 | 103 | 91.2 ± 26 | 103 | 82.7 ± 11 | 89.9 | 86.7 ± 1.2 | 72.3 ± 17 | 112.3 ± 0.75 |  |  |  | 
